Activity calls are given as the source filed them. Unless noted, how the calls were made is not given here.

Assay [1] in a line: anti-His antibody binders, primary screen, artefact control for SMM control protein annotation, biochemical, small-molecule microarray, 635 nm fluorescence (AID 1128).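 Further: score merges feature fluorescence with signal-to-noise for each printed compound spot.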 The settings on record: anti-His Alexa647 antibody binding, higher = more signal.
The test system of assay [2] is Human papillomavirus type 1a E7 protein (residues 1-88). As to the kind of experiment: HPV1a E7 small-molecule binders, primary screen, biochemical, small-molecule microarray, residues 1-88, 635 nm (AID 1129). The settings on record: small-molecule microarray binding, fluorescence 635 nm; higher = more signal.
The target of assay [3] is Focal adhesion kinase 1 (Homo sapiens) (UniProt Q05397). As to the kind of experiment: small-molecule microarray binders of FAK, primary screen, biochemical, 635/667 nm fluorescence, BSA, DTT (AID 1130).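 Further: composite of spot emission at 667 nm and signal to noise over triplicate slides.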 The settings on record: PTK2 binding, 635 nm fluorescence, higher = more signal.
Chain of Focal adhesion kinase 1 (Homo sapiens) (Q05397 whole entry, looked up): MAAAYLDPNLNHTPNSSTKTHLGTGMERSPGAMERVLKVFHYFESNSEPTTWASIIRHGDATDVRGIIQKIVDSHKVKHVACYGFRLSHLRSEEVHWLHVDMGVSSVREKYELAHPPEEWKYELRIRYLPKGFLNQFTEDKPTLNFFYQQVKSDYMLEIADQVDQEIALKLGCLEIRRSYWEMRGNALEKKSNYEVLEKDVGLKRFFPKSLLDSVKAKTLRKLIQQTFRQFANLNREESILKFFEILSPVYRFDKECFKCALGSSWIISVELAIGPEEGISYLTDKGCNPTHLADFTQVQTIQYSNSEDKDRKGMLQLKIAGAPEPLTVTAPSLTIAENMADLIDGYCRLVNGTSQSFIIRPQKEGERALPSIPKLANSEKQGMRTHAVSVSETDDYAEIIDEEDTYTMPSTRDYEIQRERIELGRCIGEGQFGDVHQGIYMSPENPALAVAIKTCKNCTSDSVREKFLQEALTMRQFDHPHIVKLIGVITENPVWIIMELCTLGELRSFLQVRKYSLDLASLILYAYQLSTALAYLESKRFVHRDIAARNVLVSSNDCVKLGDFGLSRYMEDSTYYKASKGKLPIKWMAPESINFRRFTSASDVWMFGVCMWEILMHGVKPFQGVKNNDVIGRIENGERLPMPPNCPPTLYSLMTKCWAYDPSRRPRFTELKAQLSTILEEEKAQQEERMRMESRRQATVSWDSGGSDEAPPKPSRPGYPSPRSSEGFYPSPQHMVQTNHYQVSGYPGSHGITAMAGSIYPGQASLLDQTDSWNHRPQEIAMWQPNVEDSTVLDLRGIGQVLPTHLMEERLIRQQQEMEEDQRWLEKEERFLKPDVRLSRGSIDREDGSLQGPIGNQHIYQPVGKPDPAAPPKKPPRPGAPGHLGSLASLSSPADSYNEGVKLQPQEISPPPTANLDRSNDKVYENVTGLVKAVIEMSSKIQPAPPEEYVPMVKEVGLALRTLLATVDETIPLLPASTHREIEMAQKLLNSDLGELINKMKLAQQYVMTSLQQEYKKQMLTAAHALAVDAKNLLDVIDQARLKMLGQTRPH
Assay [4] relates to Fibrinogen (Alexa647-labelled). As to the kind of experiment: fibrinogen binders on compound microarrays, profiling panel, artefact control for SMM control-protein annotation, biochemical, small-molecule microarray, 635/667 nm fluorescence (AID 1131).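 Further: z-score merges 667 nm fluorescence with per-spot signal-to-noise over triplicate slides.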 The settings on record: fibrinogen-A647 binding fluorescence, higher = more signal.
Assay [5] addresses Follistatin (Homo sapiens) (UniProt P19883). As to the kind of experiment: follistatin binders on small-molecule microarrays, primary screen, biochemical, small-molecule microarray, 635/667 nm fluorescence (AID 1132). As to conditions: FST binding, 635 nm fluorescence, higher = more signal.
Assay [6] addresses Fibroblast growth factor 2 (Homo sapiens) (UniProt P09038). As to the kind of experiment: FGF2 binders on small-molecule microarrays, primary screen, biochemical, small-molecule microarray, 635/667 nm fluorescence (AID 1133). The settings on record: small-molecule microarray binding, FGF2, fluorescence 635/667; higher = more signal.
Assay [7] can be described thus: mitochondrial membrane potential change in A549 cells, profiling panel, cell-based, JC-1 fluorescence, basal, 24 h, 100 nL (AID 1138).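 Further: A549 lung adenocarcinoma cells under basal conditions with no added stimulus; test concentration not given here.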 The settings on record: higher = more signal.
Another assay deals with Lefty1. As to the kind of experiment: Lefty1 binders on small-molecule microarrays, primary screen, biochemical, small-molecule microarray, 635/667 nm fluorescence (AID 1139). As to conditions: small-molecule microarray binding, fluorescence 635/667; higher = more signal.
The subject of assay [8] is wheat germ agglutinin (Triticum aestivum), Alexa647-labelled. As to the kind of experiment: wheat germ agglutinin binders on compound microarrays, profiling panel, artefact control for SMM control-protein annotation, biochemical, small-molecule microarray, 635/667 nm fluorescence (AID 1140).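 Further: score merges 667 nm feature emission with signal to noise over triplicate slides.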 The settings on record: WGA-A647 binding, 635 nm fluorescence, higher = more signal.

The target in assay [9] is Luciferin 4-monooxygenase (Photinus pyralis) (UniProt P08659). Nature of the assay: firefly luciferase enzyme inhibitors, primary screen, biochemical, luminescence, purified enzyme, 2006 set (AID 1141).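 Further: cell-free assay with purified firefly luciferase at 100 ng per well in PBS; test concentration not given here.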 As to conditions: SteadyGlo luminescence, 30 min, higher = more signal, called active from +8 up or from −8 down.
Chain of Luciferin 4-monooxygenase (Photinus pyralis) (P08659 whole entry, looked up): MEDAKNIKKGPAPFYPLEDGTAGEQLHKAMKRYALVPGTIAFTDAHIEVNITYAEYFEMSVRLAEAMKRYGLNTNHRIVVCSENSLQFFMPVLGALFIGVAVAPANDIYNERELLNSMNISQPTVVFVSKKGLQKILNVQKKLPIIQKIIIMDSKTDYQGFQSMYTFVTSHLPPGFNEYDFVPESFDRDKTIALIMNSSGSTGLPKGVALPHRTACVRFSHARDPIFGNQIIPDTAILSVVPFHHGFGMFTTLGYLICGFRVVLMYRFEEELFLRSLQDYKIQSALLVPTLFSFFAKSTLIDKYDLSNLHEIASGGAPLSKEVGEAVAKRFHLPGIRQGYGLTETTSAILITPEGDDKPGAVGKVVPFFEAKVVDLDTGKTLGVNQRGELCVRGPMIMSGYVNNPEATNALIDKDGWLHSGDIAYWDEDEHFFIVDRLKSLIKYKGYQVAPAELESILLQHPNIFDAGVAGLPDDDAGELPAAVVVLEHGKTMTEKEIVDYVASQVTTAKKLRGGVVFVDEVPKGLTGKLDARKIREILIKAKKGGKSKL
In assay [10] the test system is Wnt5a (protein binding on small-molecule microarray). Nature of the assay: Wnt5a binders on small-molecule microarray, primary screen, biophysical, 635/667 nm fluorescence (AID 1142).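 Further: fluorescence read at 667 nm with signal to noise per printed feature.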 As to conditions: 635 nm fluorescence, higher = more signal.
Assay [11] is described as follows: cell viability in Huh7 cells, primary screen, cytotoxicity control for HCV replication inhibitor project, CellTiter-Glo luminescence, basal, 48 h (AID 1143).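 Further: Huh7 hepatoma cells carrying a hepatitis C replication reporter with no stimulus; test concentration not given here.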 As to conditions: Huh7 HCV replicon, higher = more signal, called active from +8 up or from −8 down. In general terms: Cellular ATP, detected with luciferase, serves as a proxy for viable cell number.
A short description of assay [12]: P. aeruginosa biofilm formation inhibitors, primary screen, PAO1 strain, BacTiter-Glo luminescence, LB-PBS (AID 1144). As to conditions: 12 h, higher = more signal.
Assay [13] in a line: CREB reporter modulators without forskolin, primary screen, cell-based, PC12, CRE-LacZ reporter, unstimulated (AID 1145). As to conditions: no forskolin, luminescence, 4.5 h, higher = more signal, called active from +8 up or from −8 down.
Assay [14] is described as follows: CREB reporter modulators under forskolin, primary screen, cell-based, PC12, CRE-LacZ reporter, forskolin-stimulated (AID 1146).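 Further: PC12 cells with 6xCRE LacZ reporter stimulated by forskolin 10 µM; beta-galactosidase reporter signal reflecting CREB driven transcription.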 The settings on record: luminescence, 4.5 h, higher = more signal, called active from +8 up or from −8 down.
The target of assay [15] is Streptavidin (Streptomyces avidinii) (UniProt P22629). Nature of the assay: streptavidin binders on small-molecule microarray, primary screen, artefact control for SMM compound annotation, biophysical, 635/667 nm fluorescence (AID 1147).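 Further: signal reflects streptavidin binding to arrayed compounds as a control protein.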 The settings on record: streptavidin binding, higher = more signal.
Chain of Streptavidin (Streptomyces avidinii) (P22629 whole entry, looked up): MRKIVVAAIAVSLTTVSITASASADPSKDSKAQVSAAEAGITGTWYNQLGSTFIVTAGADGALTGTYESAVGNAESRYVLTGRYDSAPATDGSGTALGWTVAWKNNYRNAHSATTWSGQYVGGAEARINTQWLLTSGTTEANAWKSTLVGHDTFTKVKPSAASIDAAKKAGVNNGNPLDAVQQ
Assay [16] is described as follows: small-molecule binders of probe aInhba, primary screen, biochemical, small-molecule microarray, 635/667 nm fluorescence (AID 1148).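 Further: score merges 667nm spot fluorescence with signal-to-noise for antibody binding to printed compounds.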 The settings on record: higher = more signal.
Assay [17] addresses Torsin-1A (Homo sapiens) (UniProt O14656). As to the kind of experiment: torsin A binders from cell lysate, primary screen, small-molecule microarray, wild-type, 635/667 nm (AID 1149). As to conditions: COS7 hTOR1A-WT lysate, 635 nm fluorescence, higher = more signal.
The target is the same in assay [18]. Nature of the assay: small-molecule binders of mutant TOR1A in lysate, primary screen, cell lysate, small-molecule microarray, COS7 lysate, 635/667 nm fluorescence (AID 1150).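 Further: score pools 667 nm emission and signal to noise measuring lysate protein binding.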 The settings on record: COS7 hTOR1A mutant lysate, 635 nm fluorescence, higher = more signal.
For assay [19], the system named is Sonic hedgehog protein (Shh). As to the kind of experiment: small-molecule binders of Shh protein, primary screen, biochemical, small-molecule microarray, 635/667 nm fluorescence (AID 1151).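 Further: Shh protein binding to compounds spotted on small-molecule microarray slides; score combines spot fluorescence intensity with signal-to-noise across triplicate slides.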 The settings on record: small-molecule microarray binding, 635 nm fluorescence; higher = more signal.

Chain of Torsin-1A (Homo sapiens) (O14656 whole entry, looked up): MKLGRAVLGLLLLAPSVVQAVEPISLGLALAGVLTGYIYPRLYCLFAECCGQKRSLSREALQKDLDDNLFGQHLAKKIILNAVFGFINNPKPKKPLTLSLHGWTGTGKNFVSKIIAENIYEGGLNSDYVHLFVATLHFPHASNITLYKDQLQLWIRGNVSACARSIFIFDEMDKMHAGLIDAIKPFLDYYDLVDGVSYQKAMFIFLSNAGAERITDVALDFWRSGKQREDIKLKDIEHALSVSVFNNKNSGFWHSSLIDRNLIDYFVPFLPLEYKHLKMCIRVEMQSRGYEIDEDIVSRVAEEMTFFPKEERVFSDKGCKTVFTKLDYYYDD
Chain of Follistatin (Homo sapiens) (P19883 whole entry, looked up): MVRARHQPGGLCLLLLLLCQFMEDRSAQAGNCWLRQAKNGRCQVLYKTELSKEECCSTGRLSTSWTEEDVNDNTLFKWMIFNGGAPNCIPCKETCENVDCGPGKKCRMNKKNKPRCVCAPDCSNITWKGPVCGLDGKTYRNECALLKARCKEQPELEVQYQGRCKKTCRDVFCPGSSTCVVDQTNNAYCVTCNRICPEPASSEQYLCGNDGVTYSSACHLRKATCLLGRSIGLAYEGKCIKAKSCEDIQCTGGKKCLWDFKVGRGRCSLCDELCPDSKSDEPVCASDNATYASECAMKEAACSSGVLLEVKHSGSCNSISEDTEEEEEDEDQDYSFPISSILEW
Chain of Fibroblast growth factor 2 (Homo sapiens) (P09038 whole entry, looked up): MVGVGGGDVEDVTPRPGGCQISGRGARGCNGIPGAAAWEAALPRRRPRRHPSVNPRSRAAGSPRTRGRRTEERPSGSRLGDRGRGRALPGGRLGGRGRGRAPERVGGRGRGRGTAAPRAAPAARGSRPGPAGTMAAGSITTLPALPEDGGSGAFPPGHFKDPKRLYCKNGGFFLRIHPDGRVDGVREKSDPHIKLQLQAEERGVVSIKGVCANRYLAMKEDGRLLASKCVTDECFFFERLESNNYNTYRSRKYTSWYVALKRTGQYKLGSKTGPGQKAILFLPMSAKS

For `CCCCC=C[C@@H](NC(=O)CCc1ccccc1)c1ccccc1`, the composite z-score in assay [1] was 0.838; in assay [2], 1.2; in assay [3], 0.507; in [4] it was 0.939; in assay [5], 0.361; in assay [6], 0.362. Moreover, the composite z-score in the assay with Lefty1 is -0.0782; in [8] it was 1.07; in assay [10], 0.317; in assay [15] it was 1.64; in assay [16], 0.128; with Torsin-1A (Homo sapiens) [17] it was 0.677. Moreover, the values for the composite z-score (in the assay with Torsin-1A (Homo sapiens) [18]; in assay [19]) were 0.701 and 0.0847, respectively. The z-score in [7] is -2.3; in [9], 1.08 (inactive); in assay [11] it was -1.98 (inactive); in [12], 0.175 (inactive); in [13], -0.951 (inactive); in [14] it was -0.0104 (inactive).
As for `CO[C@H]1O[C@H](CO)[C@@H](OC(=O)c2ccc(Br)cc2)[C@@H]2OC(=O)[C@H](Cc3cccc(Br)c3)C/C=C/C[C@@H](Cc3cccc(Br)c3)C(=O)O[C@@H]12`, the composite z-score in [1] was 1.58; in assay [2], 1.05; in [3], 0.214; in assay [4], 0.647; in [5] it was 1.02; in assay [6], 0.897. Moreover, the composite z-score was 0.442 in the assay with Lefty1; 0.31 in [8]; 0.422 in [10]; 0.578 in assay [15]; -0.0695 in [16]; -0.103 with Torsin-1A (Homo sapiens) [17]. Also, the composite z-score with Torsin-1A (Homo sapiens) [18] is 0.442; in [19], 0.707. The z-score was 1.02 in [7]; 0.0021 (inactive) in [9]; -1.62 (inactive) in assay [11]; -0.0682 (inactive) in assay [12]; 0.212 (inactive) in assay [13]; 0.122 (inactive) in [14].
With `COC(=O)C(CC#Cc1ccc2c(c1)[C@]1(C(=O)N2)[C@H](C(=O)N2CCc3cc(OC)c(OC)cc3C2)[C@H]2C(=O)O[C@H](c3ccccc3)[C@H](c3ccccc3)N2[C@@H]1c1ccc(O)cc1)C(=O)OC`, the composite z-score in assay [1] is 2.77; in [2], 1.22; in assay [3], 0.695; in [4], 0.867; in assay [5], 1.49; in assay [6], 1.84. For the same molecule, the composite z-score with Lefty1 worked out at 1.14; in [8] it was 0.664; in assay [10], 0.746; in [15] it was 0.112; in assay [16], 0.263; in the assay with Torsin-1A (Homo sapiens) [17], 0.644. Further, the values for the composite z-score (with Torsin-1A (Homo sapiens) [18]; in assay [19]) were 0.694 and 1.87, respectively. The z-score in assay [7] was -1.48; in [9], 8.96 (active); in assay [11], -3.3 (inactive); in [12], -1.21 (inactive); in assay [13] it was 0.0384 (inactive); in assay [14], -1.12 (inactive).
Take `COC(=O)[C@]1(Cc2ccccc2CN=[N+]=[N-])N=C(c2ccc(OCCCO)cc2)O[C@@H]1c1ccccc1CN=[N+]=[N-]`: the composite z-score in assay [1] was 1.12; in [2], 1.15; in assay [3], 0.392; in assay [4], 0.518; in assay [5], 1.17; in assay [6], 0.838. In addition, the composite z-score with Lefty1 is -0.222; in [8] it was 0.609; in [10], 0.749; in [15], -0.908; in [16], -0.0471; with Torsin-1A (Homo sapiens) [17], -0.355. Also, the composite z-score with Torsin-1A (Homo sapiens) [18] is -0.27; in [19] it was 0.353. Besides, the z-score in assay [7] was 1.02; in assay [9] it was -1.41 (inactive); in assay [11] it was -4.12 (inactive); in assay [12] it was -0.247 (inactive); in assay [13] it was 1.6 (inactive); in [14], -1.01 (inactive).

The record behind these values is PubChem BioAssay.
